Results as given in PubChem BioAssay AID504707 (The Scripps Research Institute Molecular Screening Center, 2011).
Screen size: about 340,000 compounds; about 280 (0.082%) were called active. This is one part of a sample in which actives are shown more often than they occur.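 Rule for the calls: active = percent activation above the mean of all tested compounds plus 3 SD (cut at about 19% in these data); inactive = the rest.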

The molecules below were run against cAMP-dependent protein kinase type I-alpha regulatory subunit (Bos taurus) + cAMP-dependent protein kinase catalytic subunit beta (Mus musculus) (UniProt P00514+P68181) (assay: activators of PKA-R1A holoenzyme, primary screen, biochemical, fluorescence polarization, Cy5-IP20, bovine R1A, mouse PKAc (AID 504707;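 note: higher means more PKAc released from R1A so a rise in polarization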)). Details: PKA-R1A dissociation, at 11.4 µM, stronger effect = higher value, scaled: DMSO 0%, 113 µM cGMP 100%.

| Compound | activation |
| --- | --- |
| CC(OC(=O)c1cccnc1Cl)C(=O)NC1CCCCC1 (stereo not given) | 0.33% (inactive) |
| CC(C)c1cc(C(=O)N(C)C2CCCN(Cc3ccccc3F)C2)n(C)n1 (stereo not given) | -3.3% (inactive) |
| C[C@@H]1CN([C@H](C)CO)C(=O)CCCn2cc(nn2)CO[C@H]1CN(C)S(C)(=O)=O | -6.01% (inactive) |
| CC1CC(NC(=S)N(C)C)CC(C)(C)C1 (stereo not given) | 7.75% (inactive) |
| CCN1CCN(CCNC(=O)c2ccc3c(c2)NC(=O)/C(=C\c2cccc(Cl)c2)S3)CC1 | -8.75% (inactive) |
| CC1(c2cccc(Br)c2)NC(=O)N(CC(=O)NCCC2=CCCCC2)C1=O (stereo not given) | -3.47% (inactive) |
| CN(C(=O)CSc1nnc(Nc2ccccc2)s1)C1CCS(=O)(=O)C1 (stereo not given) | 19.6% (active) |
| C[C@@H]1CN([C@H](C)CO)C(=O)CCCn2cc(nn2)CO[C@H]1CN(C)S(=O)(=O)c1ccc(Oc2ccccc2)nc1 | -8.71% (inactive) |
| O=C(CN1CCN(S(=O)(=O)c2ccc(Cl)s2)CC1)NCc1ccc(Cl)cc1 | 6.31% (inactive) |
| CCc1ccc(OC(C)C(=O)Nc2ccc(S(=O)(=O)Nc3cc(C)on3)cc2)cc1 (stereo not given) | -6.6% (inactive) |
| COc1ccc(CN2C(=O)C(CC(=O)NCCCCc3ccccc3)CC(C(=O)N3CCOCC3)=C2C)cc1 (stereo not given) | -0.11% (inactive) |
| Cc1ccc(S(=O)(=O)N(CCc2ccccc2)c2ccc3c(c2)C2CC3CCN2C(=O)OCc2ccccc2)cc1 (stereo not given) | -0.4% (inactive) |
| CCS(=O)(=O)N1Cc2ccccc2CC1C(=O)Nc1nc2ccc(F)cc2s1 (stereo not given) | 5.39% (inactive) |
| Cc1ccc(-c2ccc(CN3C(C(C)C)C(=O)N(Cc4cn(CCC5OCCO5)nn4)CCS3(=O)=O)cc2)cc1 (stereo not given) | -8.79% (inactive) |
| Cc1cccc(S(=O)(=O)N(C)C[C@H]2OCc3cnnn3CCCC(=O)N([C@@H](C)CO)C[C@H]2C)c1 | 7.92% (inactive) |
| CCOC(=O)C1CCCN(S(=O)(=O)c2ccc3c(c2)C(C)(C)C(=O)N3C)C1 (stereo not given) | -3.23% (inactive) |
| COc1cccc(NC(=O)N(C)C[C@@H]2Oc3ncc(Br)cc3C(=O)N([C@@H](C)CO)C[C@H]2C)c1 | -5.28% (inactive) |
| CCOc1ccc(C(=O)Nc2ccc(S(=O)(=O)Nc3cc(C)on3)cc2)cc1 | 3.9% (inactive) |
| COc1ccc(S(=O)(=O)N(C)C[C@H]2OCc3cnnn3CCCC(=O)N([C@H](C)CO)C[C@H]2C)cc1 | 9.03% (inactive) |
| O=C1c2ccccc2-c2ccccc2NC1O (stereo not given) | 10.3% (inactive) |
